Sampled rows, rich in hits. Any-hit rate of the full collection: about 21%.
D3 ag: activates the human D3 dopamine receptor; AID 652048; D3R DiscoveRx beta-arrestin cells, luminescence, 90 min; max activation, %; actives 0.58% (n = 410,000); P35462; in the data active = max activation above about 30%; note: 0% is about no effect
Target sequence (P35462 whole entry, looked up): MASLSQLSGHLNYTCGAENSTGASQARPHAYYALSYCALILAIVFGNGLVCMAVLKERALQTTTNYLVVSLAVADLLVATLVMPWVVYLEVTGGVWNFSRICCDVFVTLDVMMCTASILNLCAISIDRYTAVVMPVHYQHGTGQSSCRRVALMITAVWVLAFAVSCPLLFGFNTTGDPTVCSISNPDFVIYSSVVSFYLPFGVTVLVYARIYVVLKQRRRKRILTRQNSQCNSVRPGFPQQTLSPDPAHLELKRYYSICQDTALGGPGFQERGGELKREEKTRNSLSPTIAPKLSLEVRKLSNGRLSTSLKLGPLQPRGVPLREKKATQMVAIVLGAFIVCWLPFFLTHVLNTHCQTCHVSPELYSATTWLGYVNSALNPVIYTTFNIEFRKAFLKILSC
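Agonist mode: compounds and dopamine controls were applied to plated cells for 90 min at 37 degrees C after an overnight attachment at 1500 cells/well. Luminescent read-out followed 30 - 60 minutes at room temperature with DiscoveRx detection reagent.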
ClpP mod: qHTS Assay for Activators of ClpP. AID 651965, 2013. purified B. subtilis ClpP, FRET peptide cleavage, 20 min. actives 1.9% (n = 340,000). ATP-dependent Clp protease proteolytic subunit (Bacillus subtilis (strain 168)), P80244. Potency, µM (series often up to 57.5 µM), inactives show at the top dose activity change, negative = active; active = well fitted falling curve with a large enough effect; inconclusive = small, poorly fitted or top-dose-only effect; inactive = no such curve, though single readings can be large or run the other way; note: potency is the fitted concentration of half-maximal effect; the source files actives as falling curves though it sought activators and does not explain the sign; nearly all actives have a fitted effect of over 65% in size
Target sequence (P80244 whole entry, looked up): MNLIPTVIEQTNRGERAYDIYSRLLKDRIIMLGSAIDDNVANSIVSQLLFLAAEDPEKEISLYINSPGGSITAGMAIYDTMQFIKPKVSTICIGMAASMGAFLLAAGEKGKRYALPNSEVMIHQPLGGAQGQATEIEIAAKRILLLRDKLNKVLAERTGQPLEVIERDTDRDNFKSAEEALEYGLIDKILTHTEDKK
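Buffer: 100 mM Tris/HCl pH8, 100 mM KCl, 0.05% low protease BSA, 2.5% glycerol, 0.01% Tween-20. ClpP 10 microg/mL final; 20 min RT; delta FRET normalized to ADEP and DMSO controls.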
DT40 TDP1 no CPT: qHTS for Inhibitors of human tyrosyl-DNA phosphodiesterase 1 (TDP1): qHTS in cells in absence of CPT; actives 15% (n = 420,000); AID 686978, 2013; Potency, µM (top dose mostly 46.2 µM), for inactives: at the highest dose activity change, negative = growth inhibition, hits mostly inhibitors; DT40 Tdp1-/- hTDP1 cells, no CPT, ATP luminescence, 48 h; note: potency is the fitted concentration of half-maximal effect; % is set by controls: 0 for no effect and ±100 for the full control effect; nearly all actives have a fitted effect of over 55% in size
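Luminescent ATP content (CellTiter-Glo) served as the growth readout. Knockout chicken DT40 cells expressing human TDP1 were exposed to compounds without camptothecin for a minimum 48 hr at 37 °C.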
DRD3 antagonist: blocks the human D3 dopamine receptor | D3R cells, DiscoveRx beta-arrestin luminescence, antagonist mode; stronger effect = lower value | P35462 | AID 652054 | max response, negative = inhibition, % | actives 2.5% (n = 360,000); in the data active = max response below about -50%; inconclusive = no clear call, values can overlap the other calls; note: % is set by controls: 0 for no effect and ±100 for the full control effect
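Cells plated overnight at 1500 cells/well, then exposed to library compounds with dopamine controls for 90 minutes at 37 degrees C. DiscoveRx reagent added for 30–60 minutes at room temperature; luminescence read, quantitative HTS format.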
IL-1B inflam inh: inflammasome signaling inhibition, IL-1 beta readout | THP-1 LPS/ATP IL-1B secretion, AlphaLISA, 16 h; stronger effect = lower value | activity change, % at 57.5 µM | actives 4.7% (n = 360,000) | AID 743279; in the data active = activity change below about -50%; inconclusive = mostly about -30% to -49%; note: % is set by controls: 0 for no effect and ±100 for the full control effect
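THP-1 cells pretreated 1 hr with compounds (up to 57.5 uM final), then stimulated with LPS (250 ng/mL final) plus ATP (1.25 mM final); secreted IL-1B measured by AlphaLISA after 16 hr, decreased signal indicating inhibition.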
TDP1 cell CPT: growth inhibition of DT40 Tdp1-/-;hTDP1 cells with camptothecin (screen for TDP1 inhibitors). chicken DT40 Tdp1-/-;hTDP1 cells + 20 nM CPT, ATP luminescence, 48 h. Potency, µM (top dose mostly 46.2 µM), for the others: top-dose activity change, negative = growth inhibition, most hits filed as inhibitors. actives 12% (n = 420,000); note: potency is the fitted concentration of half-maximal effect; % is set by controls: 0 for no effect and ±100 for the full control effect; nearly all actives have a fitted effect of over 55% in size
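Cell growth measured by CellTiter-Glo luminescence after a minimum 48 h, 37 C compound exposure with 20 nM CPT in Tdp1-knockout DT40 cells stably expressing hTDP1, seeded 400/well; qHTS titration format.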
* marks the source's active call; other numbers are inactive results; ? = inconclusive; · = no result given; [ ] = remark or other dose. Unless noted, calls come from the whole dose curve; as a rule, active = well fitted inhibition curve with a large enough effect; inconclusive = small, poorly fitted or top-dose-only effect; inactive = flat fitted curve, though single readings scatter.

SMILES	D3 ag	ClpP mod	DT40 TDP1 no CPT	DRD3 antagonist	IL-1B inflam inh	TDP1 cell CPT
CCOCCCN(C(=O)CNC(=O)c1ccco1)C(C(=O)NC1CCCC1)c1cccc(OC)c1 (centres undefined)	9	·	-12%	3	22	0%
Cc1ccc(/C=C/C(=O)N2CC(C)CC(C)C2)o1 (centres undefined)	-21	-3%	3.3µM*	?	?	1.5µM*
COc1ccc(CNc2cc(-c3ccccc3Cl)ncn2)c(OC)c1	·	·	-11%	·	·	?
Cc1oc2ncn(C)c(=O)c2c1C(=O)N1CCN(c2cccc(C(F)(F)F)c2)CC1	4	-4%	-18%	·	·	-19%
COc1cccc(-n2c(=O)c3c(C)c(C)sc3n(CC(=O)NCCc3ccc(OC)c(OC)c3)c2=O)c1	8	1%	-13%	·	·	-20%
CCOc1ccc(NC(=O)CN(C)C(=O)c2ccc(N3CCCCCC3)c([N+](=O)[O-])c2)cc1OCC	-7	1%	23µM*	2	-1	?
CN1CCN(S(=O)(=O)c2ccc3ccccc3c2)CC1	6	0%	1%	7	-3	1%
CCOC(=O)c1ccc(N(C(=O)c2ccccc2)c2ccccc2)cc1	·	-4%	?	·	·	-10%
C=CCn1c(N)c(C(=O)Nc2cccc(C)c2)c2nc3ccccc3nc21	-2	?	-15%	20	-61*	-24%
O=c1c2cnn(-c3ccc(Cl)cc3)c2ncn1Cc1cccc(C(F)(F)F)c1	-1	-7%	?	·	·	-18%
CCCCn1c(N)c(N(CCOC)C(=O)c2cc(-c3ccc(C)cc3)nc3ccccc23)c(=O)[nH]c1=O	2	?	?	10	-6	-20%
C#Cc1ccc([C@@H]2C=C(C(=O)NC3CC3)O[C@H](OCCCCO)C2)cc1	2	0%	-16%	-16	2	?
CCOC(=O)N1CCC(NC(=O)C2CCN(C(=O)c3cc4sccc4n3CC)CC2)CC1	7	·	16µM*	9	6	?
CC[C@]12c3[nH]c4ccc(Cl)cc4c3CCN1C(=O)[C@@H](CC(=O)NCC13CC4CC(CC(C4)C1)C3)C[C@@H]2C(=O)N1CCN(C(=O)C2CC2)CC1	-22	-1%	3.3µM*	-20	0	8.2µM*
CCN(CC)CCN1C(=O)c2ccccc2NC1c1ccc(Br)cc1 (centres undefined)	-7	·	?	-4	-26	?
COc1cc(C(=O)Oc2ccccc2/C=N/NC(=O)c2ccc(C)cc2)cc(OC)c1OC	-14	?	0.65µM*	4	91	1µM*
CCOC(=O)C1(CC2CC2)CCN(S(=O)(=O)/C=C/c2ccccc2)CC1	1	0%	-16%	13	-17	-28%
COc1ccc(-n2c(C)cc(C(=O)Cn3c(NCCO)nc4ccccc43)c2C)cc1	-1	0%	21µM*	-8	42	?
O=C1NC(=O)/C(=C/C(=O)N2CCOCC2)S1	3	-1%	-1%	16	2	-4%
Cc1ccc(S(=O)(=O)N2CCOCC2)cc1NC(=O)CSc1nnc2cc(C)c3ccccc3n12	-7	-5%	23µM*	-4	-21	?
Cc1c(C(=O)N2CCCC2)oc2c1-c1nn(CC(=O)NCc3cccc(Br)c3)cc1CC2	8	3%	?	·	·	?
Cc1nc(C(=O)NNC(=O)c2ccc(Cl)cc2)cs1	-12	·	12µM*	0	66	16µM*
COc1ccc(NC(=O)CSc2nc3nc(C)c(Cc4ccc(C)cc4)c(C)n3n2)cc1OC	5	0%	?	·	·	?
CCOc1cc(C(c2c(C)[nH][nH]c2=O)c2c(C)[nH][nH]c2=O)ccc1O	-4	-1%	-8%	-7	-63*	-19%
COc1cccc(-c2nnc(SCc3ccc(C#N)cc3)n2Cc2ccco2)c1	-5	-4%	23µM*	11	?	?
SMILES	D3 ag	ClpP mod	DT40 TDP1 no CPT	DRD3 antagonist	IL-1B inflam inh	TDP1 cell CPT
CCCCN1C(=O)C(CC(=O)NCc2cccs2)CC(C(=O)N(C(C)C)C(C)C)=C1C (centres undefined)	-3	-1%	-33%	18	8	-25%
CC(C)c1ccc(NC(=O)C2C3C=CC4(O3)C2C(=O)N(CCCN2CCOCC2)C4C(=O)NC2CCCCC2)cc1 (centres undefined)	-3	·	2%	-8	0	1%
CCOC(=O)C1(C)NC(c2ccc(N(C)C)cc2)C2C(=O)N(c3ccc(OC)cc3)C(=O)C21 (centres undefined)	23	0%	-13%	3	-14	9%
Cc1ccccc1-c1ccc(C(=O)Nc2cccc(F)c2)o1	-8	-5%	21µM*	-8	?	?
OCCCNc1c2c(nc3cc(-c4ccc(Cl)cc4)nn13)CCC2	0	?	?	3	?	-30%
COc1cc2c(cc1OC)C(COc1cc(C)cc(C)c1)N(C(=O)COc1ccccc1)CC2 (centres undefined)	6	-10%	23µM*	·	·	?
COc1cc(F)cc(C2=CC(=O)C[C@H](c3ccc(F)cc3)C2)c1	-16	-5%	?	-79*	?	?
COc1ccc(NC(=S)N(CCCN2CCC(C)CC2)Cc2cccs2)cc1	-7	·	?	-58*	-51*	-10%
O=C(O)c1ccc(NC(=O)c2ccccc2NC(=O)c2ccccc2Cl)cc1	-2	-1%	0%	7	-2	30%
O=C(COC(=O)c1ccccc1SCC(=O)N1CCCC1)Nc1ccccc1	0	-7%	-11%	-12	28	?
CCN(CC)C(=O)Cn1c(SCCOc2ccc(Cl)cc2)nc2ccccc21	-1	1%	21µM*	·	·	?
Nc1ncncc1-c1ccccc1Cl	-8	·	?	-1	-5	3%
O=C(NC1CCCC1)C(c1ccncc1)N(Cc1ccccc1)C(=O)c1ccc(-c2ccccc2)[nH]1 (centres undefined)	-11	-15%	16µM*	-26	-79*	21µM*
Cc1ccc(NC(=O)C(Cc2ccccc2)n2cccc2)cc1 (centres undefined)	-10	-2%	23µM*	-20	?	?
COCCCNc1nc2c(c(=O)n(Cc3cccc(Br)c3)c(=O)n2C)n1C	9	·	?	-12	28	-30%
CC(C)C[C@@H](CN=[N+]=[N-])N1CCN(CCc2ccccc2)CCC1=O	·	-23%	13µM*	·	·	?
COc1ccc(C(CNC(=O)c2cccc(S(=O)(=O)Nc3ccc(C)cc3)c2)N2CCCCC2)cc1 (centres undefined)	-33	-2%	?	-64*	?	?
CN(Cc1ccccc1)CC(O)COc1ccc(CNCCOc2cccnc2)cc1 (centres undefined)	61*	·	-12%	-10	12	-11%
O=S1(=O)N=C(N/N=C/c2ccccn2)c2ccccc21	2	-8%	?	-28	108	?
COCCSc1ccccc1C(=O)Nc1cc(C)ccn1	-9	0%	23µM*	-25	10	?

Assay outcomes (PubChem)
